Test systems include SR leukemia; RPMI-8226 leukemia; OVCAR-8 ovarian; OVCAR-5 ovarian; OVCAR-4 ovarian; SK-OV-3 ovarian; IGROV1 ovarian; OVCAR-3 ovarian; HS 578T breast; NCI/ADR-RES ovarian; T-47D breast; BT-549 breast; MDA-MB-435 melanoma; SW-620 colon; MCF7 breast; HCT-116 colon; HCC-2998 colon; KM12 colon.
Holding throughout (assay): NCI-60 one-dose screen, 48 h (100 = growth as untreated, 0 = no growth, -100 = all killed)
Common to all, as to conditions: 10 µM unless noted

About 83,000 compounds went through this panel and 20% of them were active in at least one assay; those are over-represented in the sample as a whole.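 Growth was measured after 48 h exposure to one concentration of compound in 96-well plates. Values under 10 count as active.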 Values without a mark were called inactive. Calls of active or inactive are those of the source.

Take `CC1=NN(c2ccc(Cl)cc2)CC1(C)N=O` (configuration not stated): the growth in the assay with SR leukemia was 33%; with RPMI-8226 leukemia, 89.3%; with OVCAR-8 ovarian, 88.2%; with OVCAR-5 ovarian it was 126%; in the assay with OVCAR-4 ovarian, 77.3%; in the assay on SK-OV-3 ovarian, 114%. Further, the growth in the assay on IGROV1 ovarian was 103%; with OVCAR-3 ovarian it was 62.1%; in the assay on HS 578T breast, 82.9%; in the assay on NCI/ADR-RES ovarian, 94.4%; in the assay on T-47D breast it was 60.8%; in the assay on BT-549 breast, 86.1%. Moreover, the growth in the assay with MDA-MB-435 melanoma was 48.5%; with SW-620 colon, 43.7%; with MCF7 breast, 29.7%; in the assay with HCT-116 colon, 30.9%; in the assay with HCC-2998 colon it was 102%; in the assay with KM12 colon, 99.5%.
Consider `O=C(NCc1ccc2c(c1)OCO2)NCC1CCCC(CNC(=O)NCc2ccc3c(c2)OCO3)C1` (configuration not stated), for which the growth with SR leukemia is 95.2%; in the assay with RPMI-8226 leukemia, 102%; with OVCAR-8 ovarian, 100%; with OVCAR-5 ovarian, 108%; in the assay on OVCAR-4 ovarian, 96.1%; in the assay with SK-OV-3 ovarian, 99.1%. In addition, the growth with IGROV1 ovarian was 106%; with OVCAR-3 ovarian it was 108%; in the assay on HS 578T breast, 97.1%; in the assay on NCI/ADR-RES ovarian it was 104%; in the assay with T-47D breast, 86.7%; in the assay on BT-549 breast it was 96.3%. The growth in the assay with MDA-MB-435 melanoma is 95.9%; in the assay with SW-620 colon, 98%; in the assay on MCF7 breast, 101%; in the assay on HCT-116 colon it was 101%; with HCC-2998 colon, 102%; in the assay with KM12 colon it was 105%.
As for `CC1=C(C(=O)n2c3ccccc3c3ccccc32)C(c2cccc([N+](=O)[O-])c2)C(C(=O)n2c3ccccc3c3ccccc32)=C(C)N1`, the growth in the assay on SR leukemia was 68.5%; with RPMI-8226 leukemia it was 93.4%; in the assay with OVCAR-8 ovarian, 99.4%; in the assay with OVCAR-5 ovarian, 99.2%; with OVCAR-4 ovarian, 103%; in the assay on SK-OV-3 ovarian, 97.7%. Further, the growth in the assay on IGROV1 ovarian is 98.4%; with OVCAR-3 ovarian, 100%; in the assay on HS 578T breast it was 96.5%; in the assay on NCI/ADR-RES ovarian it was 98.7%; in the assay on T-47D breast, 80.5%; in the assay on BT-549 breast, 102%. In addition, the growth with MDA-MB-435 melanoma was 117%; in the assay with SW-620 colon it was 100%; in the assay on MCF7 breast, 94.8%; in the assay on HCT-116 colon, 91.8%; in the assay with HCC-2998 colon, 102%; with KM12 colon, 94.8%.
Regarding `O=c1ccc2nc(C(F)(F)F)nn(-c3ccccc3)c-2c1`, the growth in the assay on SR leukemia was -11.3% (active); in the assay with RPMI-8226 leukemia, 45.8%; with OVCAR-8 ovarian it was 73.1%; in the assay on OVCAR-5 ovarian it was 102%; in the assay with OVCAR-4 ovarian it was 79.8%; with SK-OV-3 ovarian, 79.3%. The growth was 71.7% in the assay on IGROV1 ovarian; -26.1% (active) in the assay on OVCAR-3 ovarian; 74% in the assay on HS 578T breast; 84% in the assay with NCI/ADR-RES ovarian; -40.8% (active) with T-47D breast; 69.2% in the assay with BT-549 breast. Besides, the growth in the assay with MDA-MB-435 melanoma was 62.3%; with SW-620 colon it was -63.3% (active); in the assay with MCF7 breast it was -49.3% (active); in the assay with HCT-116 colon, 35.2%; with HCC-2998 colon, 102%; with KM12 colon it was 96.8%.
As for `C#CC#CC#CC#CC#CC#CC#CC#CCC1OCC(COC(=O)O[C@@H](C(=O)O[C@H]2C[C@@]3(O)[C@@H](OC(=O)c4ccccc4)[C@@H]4[C@]5(OC(C)=O)CO[C@@H]5C[C@H](O)[C@@]4(C)C(=O)[C@H](OC(C)=O)C(=C2C)C3(C)C)[C@@H](NC(=O)c2ccccc2)c2ccccc2)O1` (some centres not stated), the growth in the assay with SR leukemia was 12.4%; with RPMI-8226 leukemia it was 7.03% (active); with OVCAR-8 ovarian, 14.8%; in the assay with OVCAR-5 ovarian, 18.8%; in the assay with OVCAR-4 ovarian, 59.5%; in the assay with SK-OV-3 ovarian, 41.9%. Besides, the growth in the assay on IGROV1 ovarian is 22.2%; in the assay on OVCAR-3 ovarian it was 4.93% (active); in the assay with HS 578T breast, -4.44% (active); with NCI/ADR-RES ovarian it was 93.5%; with T-47D breast, 36.6%; in the assay with BT-549 breast, 14.5%. In addition, the growth with MDA-MB-435 melanoma is -73.5% (active); with SW-620 colon, 24.1%; in the assay with MCF7 breast it was 16.1%; in the assay with HCT-116 colon it was 9.48% (active); in the assay on HCC-2998 colon it was 1.97% (active); in the assay on KM12 colon, 6.73% (active).
As for `Clc1nn2c(Cn3cnc4c(NCc5ccccc5)ncnc43)nnc2c2ccccc12`, the growth in the assay with SR leukemia is 17.2%; with RPMI-8226 leukemia, 37.7%; with OVCAR-8 ovarian, 33.2%; in the assay with OVCAR-5 ovarian, 74.2%; in the assay on OVCAR-4 ovarian, 37.9%; with SK-OV-3 ovarian it was -18.5% (active). Besides, the growth is 24.8% in the assay with IGROV1 ovarian; 45.8% in the assay on OVCAR-3 ovarian; 40.1% in the assay on HS 578T breast; 40.6% with NCI/ADR-RES ovarian; 18.2% in the assay on T-47D breast; 25.8% in the assay on BT-549 breast. The growth in the assay on MDA-MB-435 melanoma is 30.6%; in the assay with SW-620 colon, 48.2%; with MCF7 breast it was 62.1%; with HCT-116 colon, 21.9%; with HCC-2998 colon, 56.1%; with KM12 colon, 58.9%.
Consider `COc1ccc(C(c2cc(OC)c(OC)c(OC)c2)N2CCN(Cc3ccccc3)CC2)cc1` (configuration not stated), for which the growth in the assay with SR leukemia was 16.1%; with RPMI-8226 leukemia, 84.1%; with OVCAR-8 ovarian, 92.6%; with OVCAR-5 ovarian it was 84.7%; in the assay with OVCAR-4 ovarian it was 97%; in the assay on SK-OV-3 ovarian it was 66.2%. In addition, the growth in the assay with IGROV1 ovarian is 63%; in the assay on OVCAR-3 ovarian it was 69%; with HS 578T breast, 59.1%; in the assay on NCI/ADR-RES ovarian, 61.6%; in the assay on T-47D breast, 75.1%; with BT-549 breast, 92.4%. The growth in the assay on MDA-MB-435 melanoma was -32.2% (active); in the assay on SW-620 colon, 43.6%; with MCF7 breast it was 47.7%; in the assay with HCT-116 colon, 56.7%; with HCC-2998 colon, 91.9%; with KM12 colon, 40.6%.
With `COc1cc(C(=O)c2c(N)ncn2-c2ccccc2)cc(OC)c1OC`, the growth in the assay on SR leukemia was 122%; in the assay on RPMI-8226 leukemia, 136%; with OVCAR-8 ovarian, 101%; in the assay with OVCAR-5 ovarian, 102%; in the assay with OVCAR-4 ovarian, 101%; in the assay with SK-OV-3 ovarian, 95.4%. In addition, the growth in the assay with IGROV1 ovarian was 88.1%; with OVCAR-3 ovarian, 99.2%; in the assay on HS 578T breast, 98.5%; in the assay with NCI/ADR-RES ovarian, 82.5%; with T-47D breast, 101%; in the assay on BT-549 breast, 98.8%. Besides, the growth is 43.8% in the assay on MDA-MB-435 melanoma; 88.1% with SW-620 colon; 87.1% in the assay on MCF7 breast; 90.3% with HCT-116 colon; 99.6% with HCC-2998 colon; 72.4% in the assay on KM12 colon.
For `CC1(C)O[C@H]2OC3CCC(=O)CC3(O)[C@H]2O1` (some centres not stated), the growth was 107% in the assay with SR leukemia; 96% in the assay with RPMI-8226 leukemia; 98.2% with OVCAR-8 ovarian; 107% in the assay with OVCAR-5 ovarian; 110% with OVCAR-4 ovarian; 94.9% in the assay on SK-OV-3 ovarian. In addition, the growth in the assay with IGROV1 ovarian was 108%; in the assay with OVCAR-3 ovarian, 104%; in the assay with HS 578T breast, 97%; with NCI/ADR-RES ovarian it was 102%; in the assay on T-47D breast, 91.8%; in the assay on BT-549 breast, 104%. For the same compound, the growth is 112% in the assay on MDA-MB-435 melanoma; 105% in the assay with SW-620 colon; 108% with MCF7 breast; 95.1% in the assay with HCT-116 colon; 98.7% with HCC-2998 colon; 102% in the assay with KM12 colon.

The values above are taken from PubChem BioAssay (NCI).
